From PubChem BioAssay AID2012 (Sanford-Burnham Center for Chemical Genomics, 2009)
The whole screen tested about 290,000 compounds, of which about 2,700 (0.93%) were called active. This is one part of a sample in which actives are shown more often than they occur. How the calls were made is not given here.

Target: Eukaryotic translation initiation factor 4H (Homo sapiens) (UniProt Q15056)
Experiment: eIF4H binding inhibition – biochemical, uHTS, fluorescence polarization, translation initiation inhibitor project, primary screen (AID 2012);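 further: calls also rest on retests at 20 µM and on dose response follow-up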
Details: eIF4H fluorescence polarization binding assay, stronger effect = higher value

SMILES	inhibition (at 35 µM)	inhibition (confirmation average, at 20 µM)
CS(=O)(=O)C1=NN2C(=N)/C(=C\c3ccc(OCCOc4ccccc4)cc3)C(=O)N=C2S1	16.1% (inactive)	
C/C(=N\Nc1ncc(Cl)cc1Cl)c1ccc(S(=O)(=O)NCc2ccco2)cc1	-4.5% (inactive)	
Cc1ccc(-n2nc3ccc(NC(=O)/C=C/c4ccco4)cc3n2)cc1C	71.7% (active)	73.8%
Cc1cc(/C=C2/C(=N)N3C(=NC2=O)SN=C3S(C)(=O)=O)c(C)n1-c1ccccc1	93.3% (inactive)	-7.9%
COC(=O)COc1ccc2c(=O)c(Oc3ccccc3Br)coc2c1	5.6% (inactive)	
CN(Cc1ccccc1)C(=O)c1ccc(NC2=NC3CS(=O)(=O)CC3S2)cc1 (centres undefined)	-7.2% (inactive)	
COc1cccc(OC)c1C(=O)Nc1c(C(=O)N2CCN(c3ccccn3)CC2)oc2ccccc12	-10.2% (inactive)	
Cc1ccc(S(=O)(=O)N2CCC(C)CC2)cc1C(=O)NCc1ccccn1	-2.5% (inactive)	
Cc1ccc(O)c(NC(=O)c2cc(-c3ccco3)on2)c1	-14.1% (inactive)	
COc1ccccc1CCNC(=O)c1c(C)nn(CC(C)C)c1Cl	-10.7% (inactive)	
CC1(OC(=O)CCc2ccccc2)C(=O)C=C2C=C(c3ccc(C#N)cc3)N(CCc3ccccn3)C=C2C1=O (centres undefined)	35.9% (inactive)	
O=C1CCCC(O)=C1N=Nc1ccc(S(=O)(=O)N2CCOCC2)cc1	27.7% (inactive)	
CC1CCC2(CC1)NC(=O)N(CC(=O)c1ccc3c(c1)OCO3)C2=O (centres undefined)	-5.1% (inactive)	
O=C(CC1CCCCC1)NCc1ccco1	-6.2% (inactive)	
Cc1cc(C)nc(N/N=C/c2ccncc2)n1	-8.8% (inactive)	
Cc1nc2ccccc2c(=O)n1Cc1ccc([N+](=O)[O-])cc1	-6.2% (inactive)	
Cc1nn(Cc2ccccc2)c(C)c1NS(=O)(=O)c1ccccc1	-5.2% (inactive)	
Cc1c2cnn(CC(=O)NCCCN3CC(C)CC(C)C3)c(=O)c2c(C)n1Cc1ccc(Cl)cc1 (centres undefined)	-3.1% (inactive)	
CCOC(=O)C1C(c2ccc(O)cc2)NC(=O)NC1(O)C(F)(F)F (centres undefined)	-0.5% (inactive)	
COc1ccc(CNC(=O)c2cc3c(=O)n4ccccc4nc3n(CC3CCCO3)c2=N)cc1 (centres undefined)	-5.4% (inactive)	

SMILES	inhibition (at 35 µM)	inhibition (confirmation average, at 20 µM)
Cc1ccc(CCC(=O)Nc2ncc(Cc3cc(Cl)ccc3Cl)s2)o1	1.5% (inactive)	
Cc1c(C)c2ccc(OCC(=O)N3CCC(C(=O)O)CC3)c(C)c2oc1=O	-4% (inactive)	
Fc1ccccc1CNC(=S)Nc1ccc(Cl)cc1	0.6% (active)	106%
CCCc1nc(-c2cc3cc(C)ccc3[nH]c2=O)no1	2.5% (active)	79.5%
Cc1ccc(OCC(=O)NC(C)c2ccccc2)c([N+](=O)[O-])n1 (centres undefined)	-4.1% (inactive)	-2.8%
NS(=O)(=O)c1ccc(NC(=O)COC(=O)c2ccco2)cc1	-10.4% (active)	80.1%
CCCOc1ccc(/C=N/NC(=O)C2CC2)c(OCCC)c1	-12.1% (inactive)	
COc1cc([C@H](Cc2ccccc2)NC(C)=O)oc(=O)c1	100% (active)	
CC(=O)c1cnc(SCCN2C(=O)c3ccccc3C2=O)nc1C	-11.9% (inactive)	
NC(=O)c1c(Nc2nc3c(F)cccc3s2)sc2c1CCCC2	72.6% (active)	99.1%
Cc1ccc2[nH]c3c(c2c1)CN(C(=O)CN1CCN(c2ccccc2)CC1)CC3	76.8% (active)	
CCCNC(=O)CCc1c(C)nc2c(c(C)nn2-c2ccccc2)c1C	-1.8% (inactive)	
CC1=C(C(=O)Nc2ccccc2)C(c2ccco2)C(C#N)=C(SCC(N)=O)N1 (centres undefined)	10.9% (inactive)	
O=C(O)c1cc(S(=O)(=O)NC2CCCc3ccccc32)ccc1O (centres undefined)	-2.4% (inactive)	
COc1ccc(-c2csc(NC3OC(=O)c4ccccc43)n2)cc1 (centres undefined)	2.1% (inactive)	
O=C(OCc1cc2ccccc2[nH]c1=O)c1cccnc1	-7.3% (inactive)	
COc1ccc(OC)c(-n2c(-c3ccn[nH]3)n[nH]c2=S)c1	-6% (inactive)	
Cc1nc(C)c(-c2nnc(-c3cccc(S(=O)(=O)N(C)C)c3)o2)cc1C(=O)NN	-1.3% (inactive)	
COCCNC(=O)c1ccccc1NS(=O)(=O)c1ccc(C)c([N+](=O)[O-])c1	9.2% (inactive)	
Cc1cc(C(=O)CSc2nc(N)cc(=O)[nH]2)c(C)n1Cc1ccco1	43.2% (inactive)	

SMILES	inhibition (at 35 µM)	inhibition (confirmation average, at 20 µM)
COc1ccc(C(C)=O)cc1CSc1nc2nc(C)cc(C)n2n1	1.9% (inactive)	
Cc1ccc(NC2CCCN(C(=O)CCC3(C)CC3)C2)cc1C (centres undefined)	-6.4% (inactive)	
O=C(CN1CCC(NC(=O)Nc2ccccc2)CC1)Nc1cccc([N+](=O)[O-])c1	-3.5% (inactive)	
COc1ccc(OC)c(-n2nnnc2SCC(=O)Nc2cc(C)ccc2OC)c1	0% (inactive)	
CN(C(=O)c1cc2c(=O)n3ccccc3nc2s1)C1CCCCC1	-4.1% (inactive)	
CS(=O)(=O)c1sc2nc(-c3ccccc3)cc(-c3ccccc3)c2c1N	98.5% (active)	
Cc1ccc(NC(=O)/C(=C\c2ccccc2)NC(=O)c2ccco2)cc1	3.5% (inactive)	
O=C(CSc1ccc(-c2ccc(Br)cc2)nn1)NCC1CCCO1 (centres undefined)	3.3% (inactive)	
O=C(N/N=C/c1ccc([N+](=O)[O-])o1)c1cccc(S(=O)(=O)N2CCOCC2)c1	52% (active)	78.6%
c1coc(-c2nc3nc4ccccc4n3nc2-c2ccco2)c1	73.4% (active)	
COc1ccc(-c2csc(Cc3nc(O)cs3)n2)cc1	20.3% (active)	82.6%
Cc1ccnc(NC(=O)CCNS(=O)(=O)c2ccc(C)c(C)c2)c1	-10.9% (inactive)	
COc1ccc(O)c(C(=O)c2cnc3c(c2)c(-c2ccc(F)cc2)c(C#N)c(=O)n3C)c1	-3.7% (inactive)	
CC(=O)Nc1ccc(/C=N/Nc2ccc(C(=O)c3c(C)cc4ccccn34)cc2[N+](=O)[O-])cc1	8.5% (inactive)	
O=C(CCS(=O)(=O)c1ccc(Br)cc1)NCCc1ccc(Cl)cc1	86.1% (active)	67.7%
COc1ccccc1NC(=O)CCC(=O)OC(C)C(=O)c1ccccc1 (centres undefined)	1.3% (inactive)	
CCc1c(-c2ccccc2)nc(N)c(C#N)c1-c1cccs1	-8.4% (inactive)	
Cc1ccc(NC(=O)c2ccc(Oc3ncccn3)cc2)cc1	0.1% (inactive)	
COc1cccc(Nc2ncccc2C(=O)O)c1	-3.4% (inactive)	
